The panel holds about 83,000 compounds, 20% with a hit somewhere; the sample as a whole holds those more often.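 The endpoint reported here, percent growth, reads 100 for growth as untreated, 0 for no net growth and -100 for all cells dead.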 Unmarked numbers belong to inactive results. Calls of active or inactive are those of the source. The calls were made as follows: active = growth percent below 10; inactive = the rest.

Experimental findings from PubChem BioAssay (NCI) are described below.

The subject of one assay is T-47D breast. Briefly: NCI-60 one-dose screen, 48 h (100 = growth as untreated, 0 = no growth, -100 = all killed). To be noted: 10 µM unless noted.
As to `COc1ccccc1S(=O)Nc1ccccc1` (centres undefined), the growth is 107%.
On the same count and under the same terms, to `O=C(C[n+]1ccn(CC(OCc2ccc(Cl)cc2Cl)c2ccc(Cl)cc2Cl)c1)c1ccc(F)cc1` (centres undefined) belongs -71.6% (active); to `C=C(C)[C@@H]1CC[C@]2(C(=O)NCCNCCNCCN)CC[C@]3(C)[C@H](CC[C@@H]4[C@@]5(C)CC[C@H](O)C(C)(C)[C@@H]5CC[C@]43C)[C@@H]12`, -32.6% [100 µM] (active).
For the molecule `CCOC(=O)c1c[nH]c2cc(OCC3CC3)c(OCC3CC3)cc2c1=O`, the growth was 109%.
As to `O=[N+]([O-])c1cc([N+](=O)[O-])c(NN=C(c2ccc(O)cc2)c2ccc(O)cc2)cc1Cl`, the growth is -50.4% (active).
Still for that read-out and setting: to `Cc1ccc(Cn2c(O)c(N=NC(=O)c3ccc(S(N)(=O)=O)cc3)c3ccccc32)cc1` belongs 83.7%.
Still for that read-out and setting: to `CCN(CC)CCCCCCNc1cccc2cc(Br)cnc12` belongs 112%; to `CCN(CCNc1ccc(C)c2sc3cc(Cl)ccc3c(=O)c12)CC(C)O` (centres undefined), 31.7%.
`COc1cc2c(c(OC)c1OC)-c1cc(I)c(O)cc1[C@@H](NC(C)=O)CC2`: the growth is 69.5%.
On the same count and under the same terms, then `CCNC(=O)N1CCc2c(Cl)c3c(c(OC)c2[C@@H]1[C@H]1OCc2c1ccc(OC)c2OC)OCCO3`, with 20.5%; and `O=C(Nc1ccccc1)Nc1ccc(C(=O)/C=C/c2ccc(N3CCCC3)cc2)cc1`, with 58.9%; and `CC(C)(C)c1cc(C(=O)Nc2ccccc2C(=O)NCCN)cc(C(C)(C)C)c1`, with -14.6% (active).
Consider `O=S(=O)(/N=c1/n(-c2ccccc2)nc2n1CCN2C1=NCCN1)c1ccc(-c2ccccc2)cc1`, for which the growth was 94%.
On the same count and under the same terms, then `Brc1ccc(-c2nnc3c4[nH]ccc4ncn23)cc1`, with 57.6%.
With `Cc1ccc(NCCN2CCCCC2)c2c(=O)c3ccccc3sc12`, the growth was 28.7%.
On to `CCCCCCSc1ncnc2nc[nH]c12`, for which the growth is 73.1%.
Consider `COc1ccc(CC(C#N)c2ccc(Cl)cc2)cc1` (centres undefined), for which the growth was 98.2%.
In the case of `CC(C)[C@H]1CCC2=C3CC[C@]45OC(=O)[C@@]6(CCC(C)(C)C[C@H]64)CC[C@@]5(C)[C@]3(C)CC[C@@]21C`, the growth is 53.9% [100 µM].
`O=C(N=c1n(-c2ccccc2)nc2n1CCN2C1=NCCN1)c1ccc(Cl)cc1`: the growth is 83.9%.
Consider `CNc1cc(C(=O)O)nc(NC)n1`, for which the growth is 102%.
The same measure, in the same setting: to `O=C(O)CSCc1nnc2n(Cc3ccccc3)c(=O)c3c4c(sc3n12)CCCC4` belongs 85%; to `CCCCCCCCCCCCNC(=S)N/N=C/c1ccccc1O`, 42.2%.
In the case of `COc1ncc(-c2ccc3nccc(C#CCCCCC(=O)NO)c3c2)cc1NS(=O)(=O)c1ccc(F)cc1F`, the growth is -22.6% (active).
On the same count and under the same terms, to `O=C(NCc1ccccc1)C(Cl)Cl` belongs 102%; to `C=C(C)[C@@H]1CC[C@]2(COCCCN)CC[C@]3(C)[C@H](CC[C@@H]4[C@@](C)(CCCNCCCN)[C@H](C(=C)C)CC[C@]43C)[C@@H]12`, -60.6% [100 µM] (active); to `C=C(C)[C@@H]1CC[C@]2(C(=O)N3CCN(C)CC3)CC[C@]3(C)[C@H](CC[C@@H]4[C@@]5(C)C/C(=C/c6ccncc6)[C@H](O)C(C)(C)[C@@H]5CC[C@]43C)[C@@H]12`, 10.8% [100 µM].
`COc1cc2c(c(OC)c1OC)-c1ccc(NNC(N)=S)c(=O)cc1[C@@H](NC(C)=O)CC2`: the growth was 70.7%.
In the case of `O=C(Oc1ccc(Cl)cc1[N+](=O)[O-])Oc1ccc(Cl)cc1[N+](=O)[O-]`, the growth is 115%.
On to `COCc1nc2ccccc2[nH]1`, for which the growth was 104%.
Regarding `CCOC(=O)n1cc(C2=C(c3ccc(OC)c(OC)c3)COC2=O)c2ccccc21`, the growth is 48.8%.
Regarding `CC(=O)Nc1ccc2nc3ccc(NC(C)=O)cc3[n+](-c3ccccc3)c2c1`, the growth was 93.4%.
With `C=C(C)[C@@H]1CC[C@]2(C(N)=O)CC[C@]3(C)[C@H](CC[C@@H]4[C@@]5(C)C/C(=C/c6cccnc6)[C@H](O)C(C)(C)[C@@H]5CC[C@]43C)[C@@H]12`, the growth was 16.1% [100 µM].
Turning to `CC(C)(C)OC(=O)N1C=C/C(=C\Cn2cc(-c3ccccc3)nn2)CC1`, the growth is 41.1%.
For `COc1ccc2c(c1)c(-c1noc(C(=O)c3cn(C)c4ncc(Br)cc34)n1)cn2C`, the growth is 49.7%.
For `COc1cccc(-c2[nH]c(=S)ncc2C(=O)c2ccccc2)c1`, the growth was 104%.
Regarding `COc1cc(C)cc2oc3oc(=N)c(C(=O)c4ccccc4)cc3c(=O)c12`, the growth is 103%.
With `COc1cc(/C=C/C(=O)/C=C/c2ccc(-n3ccnc3C)cc2)ccc1O`, the growth is 54.5%.

For another assay, the system named is BT-549 breast. Described as above. To be noted: 10 µM unless noted.
Regarding `COc1ccccc1S(=O)Nc1ccccc1` (centres undefined), the growth was 108%.
In the case of `O=C(C[n+]1ccn(CC(OCc2ccc(Cl)cc2Cl)c2ccc(Cl)cc2Cl)c1)c1ccc(F)cc1` (centres undefined), the growth was -94.9% (active).
Consider `C=C(C)[C@@H]1CC[C@]2(C(=O)NCCNCCNCCN)CC[C@]3(C)[C@H](CC[C@@H]4[C@@]5(C)CC[C@H](O)C(C)(C)[C@@H]5CC[C@]43C)[C@@H]12`, for which the growth is -51.9% [100 µM] (active).
Take `CCOC(=O)c1c[nH]c2cc(OCC3CC3)c(OCC3CC3)cc2c1=O`: the growth is 113%.
Same read-out and setting: to `O=[N+]([O-])c1cc([N+](=O)[O-])c(NN=C(c2ccc(O)cc2)c2ccc(O)cc2)cc1Cl` belongs -11.6% (active); to `Cc1ccc(Cn2c(O)c(N=NC(=O)c3ccc(S(N)(=O)=O)cc3)c3ccccc32)cc1`, 102%; to `CCN(CC)CCCCCCNc1cccc2cc(Br)cnc12`, 80.8%.
Same read-out and setting: to `CCN(CCNc1ccc(C)c2sc3cc(Cl)ccc3c(=O)c12)CC(C)O` (centres undefined) belongs 110%.
On the same count and under the same terms, then `COc1cc2c(c(OC)c1OC)-c1cc(I)c(O)cc1[C@@H](NC(C)=O)CC2`, with 3.61% (active).
Take `CCNC(=O)N1CCc2c(Cl)c3c(c(OC)c2[C@@H]1[C@H]1OCc2c1ccc(OC)c2OC)OCCO3`: the growth is 55.9%.
`O=C(Nc1ccccc1)Nc1ccc(C(=O)/C=C/c2ccc(N3CCCC3)cc2)cc1`: the growth is 93.3%.
As for `CC(C)(C)c1cc(C(=O)Nc2ccccc2C(=O)NCCN)cc(C(C)(C)C)c1`, the growth was 99.2%.
In the case of `O=S(=O)(/N=c1/n(-c2ccccc2)nc2n1CCN2C1=NCCN1)c1ccc(-c2ccccc2)cc1`, the growth was 97.9%.
For `Brc1ccc(-c2nnc3c4[nH]ccc4ncn23)cc1`, the growth is 94.3%.
Take `Cc1ccc(NCCN2CCCCC2)c2c(=O)c3ccccc3sc12`: the growth is 58.6%.
Consider `CCCCCCSc1ncnc2nc[nH]c12`, for which the growth was 82.6%.
As for `COc1ccc(CC(C#N)c2ccc(Cl)cc2)cc1` (centres undefined), the growth was 74.9%.
Regarding `CC(C)[C@H]1CCC2=C3CC[C@]45OC(=O)[C@@]6(CCC(C)(C)C[C@H]64)CC[C@@]5(C)[C@]3(C)CC[C@@]21C`, the growth was 82.1% [100 µM].
Take `O=C(N=c1n(-c2ccccc2)nc2n1CCN2C1=NCCN1)c1ccc(Cl)cc1`: the growth is 101%.
With `CNc1cc(C(=O)O)nc(NC)n1`, the growth is 88.7%.
Consider `O=C(O)CSCc1nnc2n(Cc3ccccc3)c(=O)c3c4c(sc3n12)CCCC4`, for which the growth was 101%.
Still for that read-out and setting: then `CCCCCCCCCCCCNC(=S)N/N=C/c1ccccc1O`, with 108%.
Turning to `COc1ncc(-c2ccc3nccc(C#CCCCCC(=O)NO)c3c2)cc1NS(=O)(=O)c1ccc(F)cc1F`, the growth is -13.2% (active).
For `O=C(NCc1ccccc1)C(Cl)Cl`, the growth was 122%.
In the case of `C=C(C)[C@@H]1CC[C@]2(COCCCN)CC[C@]3(C)[C@H](CC[C@@H]4[C@@](C)(CCCNCCCN)[C@H](C(=C)C)CC[C@]43C)[C@@H]12`, the growth was -43.2% [100 µM] (active).
As to `C=C(C)[C@@H]1CC[C@]2(C(=O)N3CCN(C)CC3)CC[C@]3(C)[C@H](CC[C@@H]4[C@@]5(C)C/C(=C/c6ccncc6)[C@H](O)C(C)(C)[C@@H]5CC[C@]43C)[C@@H]12`, the growth was -43% [100 µM] (active).
With `COc1cc2c(c(OC)c1OC)-c1ccc(NNC(N)=S)c(=O)cc1[C@@H](NC(C)=O)CC2`, the growth is -5.6% (active).
As to `O=C(Oc1ccc(Cl)cc1[N+](=O)[O-])Oc1ccc(Cl)cc1[N+](=O)[O-]`, the growth was 119%.
As to `COCc1nc2ccccc2[nH]1`, the growth was 164%.
On the same count and under the same terms, then `CCOC(=O)n1cc(C2=C(c3ccc(OC)c(OC)c3)COC2=O)c2ccccc21`, with 0.425% (active); and `CC(=O)Nc1ccc2nc3ccc(NC(C)=O)cc3[n+](-c3ccccc3)c2c1`, with 101%; and `C=C(C)[C@@H]1CC[C@]2(C(N)=O)CC[C@]3(C)[C@H](CC[C@@H]4[C@@]5(C)C/C(=C/c6cccnc6)[C@H](O)C(C)(C)[C@@H]5CC[C@]43C)[C@@H]12`, with 26.6% [100 µM].
On to `CC(C)(C)OC(=O)N1C=C/C(=C\Cn2cc(-c3ccccc3)nn2)CC1`, for which the growth was 58.1%.
For the molecule `COc1ccc2c(c1)c(-c1noc(C(=O)c3cn(C)c4ncc(Br)cc34)n1)cn2C`, the growth is 82.7%.
Regarding `COc1cccc(-c2[nH]c(=S)ncc2C(=O)c2ccccc2)c1`, the growth is 73.9%.
For `COc1cc(C)cc2oc3oc(=N)c(C(=O)c4ccccc4)cc3c(=O)c12`, the growth was 97.3%.
As to `COc1cc(/C=C/C(=O)/C=C/c2ccc(-n3ccnc3C)cc2)ccc1O`, the growth was 95.5%.
